# Calls of active or inactive are those of the source.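 Rule for the calls: active = inhibition above 20% together with a positive visual image hit; inconclusive = visual image hit but inhibition not above 20%; inactive = no visual image hit.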
# Assay: inhibitors of TNFa-induced NFkB p65 translocation, primary screen, imaging, HUVEC, MLSMR starter and 10KST1 sets (AID 438);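 note: compound added about 3h40 before a 20 min TNFalpha stimulation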;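 for inhibition: signal is the nuclear over cytoplasmic p65 intensity ratio per well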
# Conditions: HUVEC TNFa-induced p65 nuclear translocation; cell count: measured here: nuclei count (cytotoxicity indicator), at 2.08 µM; inhibition: at 2 µM, stronger effect = higher value, 0% TNFa-plus-vehicle, 100% no-TNFa wells
Structure (SMILES),inhibition,cell count
CCOC(=O)C1CCCN(C(=O)c2cc3c(=O)n4cccc(C)c4nc3n2C)C1 (stereo not drawn),-6% (inactive),218
COc1ccc(OC)c(S(=O)(=O)N2CCC(C(=O)NCc3ccccc3OC)CC2)c1,-2.1% (inactive),782
CCOC(=O)N1CCN(C(=O)CSc2nnc(-c3cc(OC)cc(OC)c3)o2)CC1,8.2% (inactive),228
CCCC(=O)Nc1cnc(NC(=O)c2cccc(F)c2)cc1C,14.1% (inactive),465
COc1ccc2cc(C#N)c(SCC(=O)N3CCCC3)nc2c1,-2.1% (inactive),514
c1ccc(CC2CCN(C(c3cccs3)c3nnnn3C3CCCC3)CC2)cc1 (stereo not drawn),-37.8% (inactive),743
COc1ccc(-n2c(=O)c3c4c(sc3n3c(C)nnc23)CCCC4)cc1,3.3% (inactive),415
CN(C)S(=O)(=O)NC(c1ccccc1)c1ccccc1,5.8% (inactive),671
COc1ccc(C2=NOC(C(=O)NC3CCCCC3)C2)cc1OC (stereo not drawn),-14.3% (inactive),832
CCCCCC1CC(CC(=O)O)C(=O)O1 (stereo not drawn),-25.6% (inactive),230
CC(c1ccccc1)n1cnc2ccccc21 (stereo not drawn),-2.5% (inactive),590
COc1ccc(OC)c(C2C(C(=O)Nc3ccc(F)cc3)=C(C)Nc3nc(CCCO)nn32)c1 (stereo not drawn),7.1% (inactive),666
Cn1c(=O)c2c(nc(Br)n2CCSc2nnnn2-c2ccccc2)n(C)c1=O,-3.4% (inactive),294
O=C(Nc1ccc(S(=O)(=O)Nc2ccc(Cl)cc2)cc1)C1CCCO1 (stereo not drawn),-6.5% (inactive),629

# Reference: PubChem BioAssay
